HP1b chromo inh = HTS for Inhibitors of HP1-beta Chromodomain Interactions with Methylated Histone Tails; 390,000 tested, 0.56% active; Potency, µM (series often up to 114 µM), inactives show top-dose activity change, negative = inhibition, usual class: inhibitors; Chromobox protein homolog 1 (Homo sapiens), P83916; AlphaScreen HP1-beta / biotin-H3K9me3 peptide binding; note: potency is the fitted concentration of half-maximal effect; nearly all actives have a fitted effect of over 70% in size
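Compound inhibition of the preformed complex between 50 nM HP1-beta and 50 nM biotinylated H3K9me3 peptide was read by AlphaScreen. Buffer was PBS pH 7.4 with 0.01% Tween-20. Incubations ran 30 min at room temperature, with 10 ug/mL donor/acceptor beads.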
KAT2A inh = qHTS Assay for Inhibitors of GCN5L2; Potency, µM (top dose mostly 58.9 µM), inactives show at the highest dose activity change, negative = inhibition, usual class: inhibitors; GCN5L2 HAT assay, ThioGlo1 CoA-SH fluorescence; 390,000 tested, 0.21% active; AID 504327, 2011; note: potency is the fitted concentration of half-maximal effect; % is set by controls: 0 for no effect and ±100 for the full control effect
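Compounds, pin-transferred from DMSO stocks, meet 20nM GCN5L2 for 15 min before the reaction begins with H3(1-25) peptide (75uM) and acetyl-CoA (70uM). Thiol-reactive ThioGlo1 reports CoA release over 20 min at room temperature.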
JMJD2A Tudor inh = qHTS Assay for Inhibitors of JMJD2A-Tudor Domain. 390,000 tested, 4.4% active. Lysine-specific demethylase 4A (Homo sapiens), O75164. AID 504339, 2011. AlphaScreen JMJD2A-Tudor / H3K4me3 peptide binding. Potency, µM (highest dose often 114 µM), inactives show at the highest dose activity change, negative = inhibition, hits mostly inhibitors; note: potency is the fitted concentration of half-maximal effect; % is set by controls: 0 for no effect and ±100 for the full control effect; nearly all actives have a fitted effect of over 50% in size
BAZ2B block = qHTS Assay for Inhibitors of BAZ2B. Bromodomain adjacent to zinc finger domain protein 2B (Homo sapiens), Q9UIF8. AlphaScreen BAZ2B-H3K14Ac peptide displacement. Potency, µM (highest dose often 114 µM), inactives show at the top dose activity change, negative = inhibition, actives largely listed as inhibitors. 360,000 tested, 4.4% active. AID 504333, 2011; note: potency is the fitted concentration of half-maximal effect; % is set by controls: 0 for no effect and ±100 for the full control effect; nearly all actives have a fitted effect of over 60% in size
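Protein-peptide AlphaScreen: BAZ2B 50 nM, b-H3K14Ac 50 nM, 1x PBS pH 7.4 + 0.01% Tween-20. Preincubation 30 min RT; cpd 30 min RT (top 110 uM); beads 20 min RT, light-protected.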
PI5P4K alpha inh = qHTS for Inhibitors of phosphatidylinositol 5-phosphate 4-kinase (PI5P4K); Phosphatidylinositol 5-phosphate 4-kinase type-2 alpha (Homo sapiens), P48426; PI5P4Kalpha enzyme, ADP-Glo luminescence, 60 min; hits give low values; max response, %; 330,000 tested, 1.2% active; AID 652105, 2013; active = max response of -50% or lower; inconclusive = between -30% and -50%; inactive = -30% or higher; note: value at the top dose of about 77 µM; % is set by controls: 0 for no effect and ±100 for the full control effect
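Enzyme plus substrate dispensed, test compounds pinned in, then ATP (5 microM final) added. After 60 min at RT, ADP-Glo reagent 1 for 45 min and reagent 2 for 30 min preceded luminescence imaging.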
PLK1 PBD inh = qHTS for Inhibitors of PLK1-PDB (polo-like kinase 1 - polo-box domain): Primary Screen | Serine/threonine-protein kinase PLK1 (Homo sapiens), P53350 | Plk1 PBD binding of FITC phosphopeptide, fluorescence polarization | Potency, µM, for inactives: max response, negative = inhibition, usual class: inhibitors | 360,000 tested, 2.8% active; note: potency is the fitted concentration of half-maximal effect; series mostly up to about 57 µM; % is set by controls: 0 for no effect and ±100 for the full control effect; nearly all actives have a fitted effect of over 65% in size
* = called active by the depositor; u = inconclusive; x = no result shown. Most compounds without a hit are left out; they make up all but 7% or so of the library. Unless noted, calls come from the whole dose curve; as a rule, active = well fitted curve in the direction sought with a large enough effect; inconclusive = small, poorly fitted or top-dose-only effect, or another doubt; inactive = no such curve, though single readings can be large; an effect the other way counts as inactive or inconclusive.

SMILES	HP1b chromo inh	KAT2A inh	JMJD2A Tudor inh	BAZ2B block	PI5P4K alpha inh	PLK1 PBD inh
C=CC[C@H]1C=C[C@@H](C(C(=O)OC)C(=O)OC)CN1C(C)=O	u	x	u	x	u	24µM*
Cc1ccc(C(=O)N/N=C\c2ccc(Br)o2)o1	6%	2.5µM*	-28%	-4%	x	-4%
c1cncc(-c2nn3c(Cn4cnc5ccccc54)nnc3s2)c1	u	-17%	89µM*	-8%	x	4.7µM*
COc1ccc(C(=O)N(Cc2ccc(N(C)C)cc2)CC2CCCO2)cc1 (centres undefined)	21%	-5%	u	u	x	x
COc1ccc(-c2ccc(SCC(=O)Nc3nccs3)nn2)cc1OC	70%	-14%	u	-36%	7	-6%
C[C@@H](c1ccccc1)N1C[C@@H](COCc2ccccc2)Oc2cc(N3CCC[C@H]3CO)ccc2S1(=O)=O	x	x	x	x	-3	4%
CC(C)=NNc1cnnc2ccc([N+](=O)[O-])cc12	x	x	x	x	-69*	-11%
Cc1ccccc1C(C)(O)c1cnc(C)n1Cc1ccccc1 (centres undefined)	x	x	x	x	1	4%
Cc1ccc(S(=O)(=O)NN2C(=O)/C(=C/c3ccc(C(=O)O)cc3)SC2=S)cc1	17%	1%	u	-32%	-57*	-8%
N/C(=N/OC(=O)c1ccc(Cl)cc1)c1ncc([N+](=O)[O-])s1	48%	-4%	-9%	-4%	1	-1%
COc1cccc(CN2CCC(C(=O)N3CCN(c4ccccc4F)CC3)CC2)c1	u	2%	8.9µM*	-33%	-2	-3%
O=C1c2cccc3cccc(c23)C(=O)N1c1ccc(O)cc1	24%	-9%	-25%	79µM*	1	-6%
O=S(=O)(/N=C(/NS(=O)(=O)c1ccccc1)c1ccccc1)c1ccccc1	38%	8%	-18%	-3%	0	-6%
N#Cc1c(Cl)nc(SCc2ccccc2)nc1-c1ccccc1	x	-26%	x	79µM*	x	x
CC(=Nc1ccc(C)cc1)c1sc2ccccc2c1O	-17%	u	u	u	x	-18%
CC(C)(C)c1cn(-c2ccc(F)cc2)c(=S)[nH]1	23%	-7%	25µM*	-7%	-1	-14%
COCCCNC(=O)C[C@H]1C[C@H](C(=O)N(C(C)C)C(C)C)[C@@]2(C)c3[nH]c4cc(CCC(=O)N(C)C)ccc4c3CCN2C1=O	28%	-4%	-8%	x	0	0%
Cc1[nH]n(-c2ncc(-c3ccccc3)s2)c(=O)c1C(c1ccc(Br)cc1)C(C#N)C#N (centres undefined)	40µM*	u	50µM*	35µM*	-70*	2.7µM*
CC(NC(=O)CSc1ccccc1)c1ccccc1 (centres undefined)	48%	-11%	10%	10%	-4	-2%
Cc1ccc(Nc2nnns2)cc1	u	24%	-23%	-37%	u	24µM*
NC(=O)C1CCCN(C(=O)CNC(=O)C23CC4CC(CC(C4)C2)C3)C1 (centres undefined)	33%	-1%	-1%	-6%	-4	-12%
COc1ccc(-c2c[n+]3c4n2CCCCC4=C(c2ccccc2)C3)cc1	-5%	-23%	40µM*	56µM*	-23	-9%
O=C(O)c1[nH]c2ccccc2c1NS(=O)(=O)c1ccc(F)cc1	2%	0%	-21%	u	-3	u
CCCSc1nnc(NC(=O)CSc2sc3c(O)cc(=O)[nH]c3c2C#N)s1	-30%	u	56µM*	40µM*	-72*	17µM*
